From PubChem BioAssay (NCI)
Compounds without any hit were thinned out: in the full panel of roughly 79,000, 15% have a hit. The source made the active and inactive calls. No stated cut-off is given here; in the data, active means growth inhibition above about 70%; inactive means the rest.

Experiments:
[1] = NCI Yeast Anticancer Drug Screen. Data for the rad50 strain (AID 155);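 further: 0% = growth of vehicle-only cultures of the same strain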; details: S. cerevisiae rad50 strain growth inhibition; at 50.0 µM; active compounds read high
Procedure, shortened: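 Readout: growth inhibition relative to vehicle-treated cultures. Compound exposure was carried out in a genetically defined yeast strain deficient in DNA damage repair.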

[2] = NCI Yeast Anticancer Drug Screen. Data for the mec2-1 strain (AID 157); details: S. cerevisiae mec2-1 strain, at 50.0 µM, active compounds read high
Procedure, shortened: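 Vehicle-treated cultures served as reference for growth inhibition of compound-exposed mec2-1 yeast.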

[3] = NCI Yeast Anticancer Drug Screen. Data for the sgs1 mgt1 strain (AID 161);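 further: 0% = growth of cultures given vehicle only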; details: S. cerevisiae sgs1 mgt1 strain, at 50.0 µM, active compounds read high
Procedure, shortened: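 Inhibition of yeast growth, normalised to vehicle-treated controls, is reported for a strain bearing genetic alterations in DNA damage repair.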

[4] = NCI Yeast Anticancer Drug Screen. Data for the cln2 rad14 strain (AID 165);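 further: 0% = growth equal to vehicle treated cultures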; details: S. cerevisiae cln2 rad14 strain, at 50.0 µM, active compounds read high
Procedure, shortened: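 Each compound was tested on cln2 rad14 yeast. Inhibition of growth was calculated against vehicle-exposed controls.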

[5] = NCI Yeast Anticancer Drug Screen. Data for the bub3 strain (AID 167); details: S. cerevisiae bub3 mutant strain, at 50.0 µM, active compounds read high
Procedure, shortened: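 Readout: yeast growth inhibition, expressed relative to vehicle-only wells. The test organism is a mutant strain from a panel with lesions in DNA repair or checkpoint genes.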

[6] = NCI Yeast Anticancer Drug Screen. Data for the mlh1 rad18 strain (AID 175); details: S. cerevisiae mlh1 rad18 strain growth inhibition; at 50.0 µM; active compounds read high
Procedure, shortened: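 Vehicle-treated cultures served as the reference for growth inhibition in a yeast strain carrying DNA damage repair alterations exposed to each compound.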

Measured: growth inhibition

COC(=O)C1(Cc2ccc3c(c2)CCC3)Cc2ccccc2C1
inactive: [1] -9.5% | [2] -25.5% | [3] -6.1% | [4] 5.2% | [5] 29.9% | [6] -9.2%

COc1cc(NCCCCCCCNC(C)C)c2nccc(C)c2c1
inactive: [1] 26.7% | [2] 13.7% | [3] -6.25% | [4] 7.35% | [5] -2.7% | [6] -33.1%

O=[N+]([O-])c1cc(/C=N/NS(=O)(=O)c2ccc(F)cc2)c(O)c([N+](=O)[O-])c1
inactive: [1] 10.2% | [2] -11.2% | [3] -14.6% | [4] 3.65% | [5] 0.35% | [6] 9%

C/C(=N\O)c1cccs1
inactive: [1] 3.8% | [2] -4.05% | [3] -6% | [4] -8.9% | [5] -0.25% | [6] -1.4%

CSCNC(=S)Nc1ccc(Cl)c(Cl)c1
inactive: [1] 59.2% | [2] 45% | [3] 35% | [4] 23.4% | [5] 53% | [6] 61.3%

O=C(O)c1cc2ccc(Cl)cc2c2cc(C(F)(F)F)ccc12
inactive: [1] 2.25% | [2] 27.8% | [3] 27.2% | [4] 50.9% | [5] 27.2% | [6] 53.7%

COc1ccc(COC=O)cc1
inactive: [1] 21.8% | [2] -5.1% | [3] -0.8% | [4] 1.55% | [5] 11.3% | [6] 24.4%

Cc1ccc(S(=O)(=O)n2ccnc2)cc1
inactive: [1] -46% | [2] -21.9% | [3] -1.25% | [4] 15.9% | [5] 11.7% | [6] -25.9%

COc1cc(CNC(=O)NCCCl)cc(OC)c1OC
inactive: [1] -5.55% | [2] 1.2% | [3] -3.2% | [4] -3.45% | [5] -1% | [6] 2.7%

c1ccc2[nH]c(N=Nc3cccc4c(N=Nc5cc6ccccc6[nH]5)cccc34)cc2c1
inactive: [1] 5.1% | [2] -11.4% | [3] -13.7% | [4] 18.1% | [5] -2.6% | [6] 8.65%

C[N+](C)(C)CC(=O)N/N=C(\C(=O)NC1=C(Cl)C(=O)c2ccccc2C1=O)C(C#N)c1csc(-c2ccc([N+](=O)[O-])cc2)n1 (stereo not given)
inactive: [1] 14.8% | [2] 26.6% | [3] -5.8% | [4] 17.6% | [5] 33.5% | [6] 19.9%

CC(=O)C[n+]1ccccc1Sc1ccc(Cl)cc1
inactive: [1] 12.6% | [2] -9.25% | [3] 14.1% | [4] 19.1% | [5] 3.55% | [6] 56.7%

COc1ccc(NC(=S)c2ccoc2C)cc1CC(=O)OC(C)C
inactive: [1] 17.4% | [2] 18.4% | [3] 48.5% | [4] 13.2% | [5] 37.9% | [6] -18.7%

O=C(O)C(Cc1ccc(O)cc1)NC(=O)C(CSC(c1ccccc1)(c1ccccc1)c1ccccc1)NC(c1ccccc1)(c1ccccc1)c1ccccc1 (stereo not given)
inactive: [1] 3.75% | [2] 30.9% | [3] 11.5% | [4] -2.35% | [5] -4.55% | [6] 23%

N=c1nc2n(cc1F)[C@@H]1O[C@H](CO)[C@@H](O)[C@@H]1O2
inactive: [1] 13.4% | [2] -3.75% | [3] 4.3% | [4] 8.55% | [5] 12.6% | [6] -12.2%

CC(C)(C)C1=CC(=O)C(C(C)(C)C)=CC1=O
inactive: [1] -2.35% | [2] 3.2% | [3] -17.2% | [4] -55% | [5] -7% | [6] 17.7%

O=C1CC(NC(=O)C(F)(F)F)c2c1csc2Br (stereo not given)
inactive: [1] -20.6% | [2] -2.55% | [3] -9.1% | [4] -12.6% | [5] -11% | [6] 20.2%

Fc1c(F)c(F)c(-c2nnc(-c3c(F)c(F)c(F)c(F)c3F)o2)c(F)c1F
inactive: [1] -2.45% | [2] 2.75% | [3] -8.75% | [4] -56.8% | [5] 9.3% | [6] 4.25%

CC(=O)n1[nH]c(=O)n(-c2ccc(Cl)cc2)c1=O
inactive: [1] -36.5% | [2] -37.2% | [3] -30.1% | [4] 2.1% | [5] -22.2% | [6] -73%

CC1=CC=NN2C(=O)[C@H](C)C2C1 (stereo not given in full)
inactive: [1] 5.8% | [2] 0.75% | [3] 0.3% | [4] 10.3% | [5] -9.05% | [6] 9.6%

CN(C)c1ccc(/C=C(\C#N)c2ccccc2Br)cc1
inactive: [1] 0.15% | [2] -10.5% | [3] 15.7% | [4] -28.2% | [5] 29.6% | [6] 3.95%

CC1(C)CC(C2=NCCO2)CC(C)(C)N1
inactive: [1] -43.7% | [2] -29.2% | [3] -39.3% | [4] -6.45% | [5] 15.2% | [6] -31.1%

CC(C)CC(Br)C(=O)NCC(=O)NCC(=O)O (stereo not given)
inactive: [1] 32.3% | [2] -17.1% | [3] -5.35% | [4] 7.95% | [5] 2.85% | [6] -8.95%

CCCCCCCCOc1ccc(Cl)cc1
inactive: [1] -2.95% | [2] -11.8% | [3] -5.35% | [4] -35.2% | [5] -21.6% | [6] -28.9%

O=C1c2ccccc2CN1c1ccccc1
inactive: [1] -23% | [2] -25.6% | [3] -3.25% | [4] 6.45% | [5] -7.5% | [6] -2.7%

O=C(OCCO)C1CC2CC1C1(C2)OCCO1 (stereo not given)
inactive: [1] -2% | [2] -13.2% | [3] 13.9% | [4] -12.1% | [5] 42% | [6] 0.5%

Cc1ccc(N(C)C(=O)Nc2ccccc2)c(C)c1
inactive: [1] 4.1% | [2] 3.6% | [3] 8.6% | [4] -20.6% | [5] 4.55% | [6] -12.8%

CC(=O)n1cc(CS)c(=O)[nH]c1=O
inactive: [1] -6.2% | [2] 1.2% | [3] -2.5% | [4] -15.2% | [5] -2.6% | [6] -19.4%

CCCCCCCCCCCCCCCCOc1ccc(-c2cc(=O)n(C)n2C)cc1
inactive: [1] 6% | [2] -18.6% | [3] -19.1% | [4] -8.45% | [5] -2.9% | [6] -4.05%

O=C1CC(SC(=S)N2CCCCC2)C(=O)N1c1ccccc1 (stereo not given)
inactive: [1] -19.6% | [2] 7.55% | [3] -2.55% | [4] -30.2% | [5] 7.25% | [6] 13.2%

N#CCCOC1C(OCCC#N)C(OCCC#N)C(OCCC#N)C(OCCC#N)C1OCCC#N (stereo not given)
inactive: [1] -14.2% | [2] -23.1% | [3] 8% | [4] 17.7% | [5] 28.2% | [6] 16.1%

Nc1nnc(-c2ccc(Cl)cc2)o1
inactive: [1] 21.3% | [2] -1.8% | [3] 21.2% | [4] 1.1% | [5] 0.05% | [6] 5.8%

O=C(Cl)CCc1ccnc2ccccc12
inactive: [1] 0.5% | [2] 3.25% | [3] 4.2% | [4] -8.45% | [5] 2.4% | [6] 11.2%

CNN=C(C)C
inactive: [1] -2.15% | [2] 3.8% | [3] -3.4% | [4] -4.8% | [5] 2.5% | [6] -19.3%

O=C1Nc2c(cccc2-c2ccccc2)C(=O)C1(O)c1ccccc1 (stereo not given)
inactive: [1] -0.35% | [2] -1.2% | [3] -0.6% | [4] -9.8% | [5] -2.6% | [6] -3.95%
